# Tested on: T1, LZK
# T1 construct: gene MAP3K13
# Details: concentration: 1 μM, replicates: in singlicate; n = 1
# 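Further: KINOMEscan kinase panel screen.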
row,SMILES,%Inh
1,CN1CCN(Cc2cccc(-c3ccc4c(Nc5ccc(Oc6ccccc6)cc5)ccnc4c3)c2)CC1 [GW578342],0%
2,Nc1ncc(-c2cccnc2)c2scc(-c3ccc4c(c3)CCN4C(=O)Cc3ccccc3)c12 [GSK683281],0%
3,O=C(Nc1cccc(-c2nn3ncccc3c2-c2ccnc(Nc3ccccc3)n2)c1)c1c(F)cccc1F [GSK198271],0%
4,Cl.c1ccc(-c2ccc3c(Nc4ccc5[nH]ccc5c4)ccnc3c2)nc1 [GW440138],39%
5,Cc1ccc(C(=O)Nc2ccc(Nc3ccnc4cc(-c5nccs5)ccc34)cc2O)cc1.Cl [GW494702],21%

# Tested on: MAK
# Details: concentration: 1 μM, replicates: in singlicate; n = 1
row,SMILES,%Inh
1,Nc1ncnc2c1nc(-c1ccccc1)n2-c1ccccc1 [SKF-97293],27%
2,CC(=O)Nc1nc2cnc(Nc3cc(NC(=O)c4cccc(C5(C#N)CC5)c4Cl)ccc3C)nc2s1,0%
3,c1ccc(Oc2ccc(Nc3ccnc4cc(-c5ccc(CNCCN6CCOCC6)o5)ccc34)cc2)nc1 [GW567145],0%
4,Cn1cc(-c2[nH]c3cc(NC(=O)[C@H](N)C4CCCCC4)cc4c3c2C=NNC4=O)cn1,0%
5,CC(C)c1nc(-c2cccc(NS(=O)(=O)c3c(F)cccc3F)c2F)c(-c2ccnc(Nc3ccc(N4CCOCC4)nc3)n2)s1 [GSK2008607],100%
6,COc1cc(Nc2nccc(-c3c(-c4cccc(NC(=O)c5c(F)cccc5F)c4)nn4ccccc34)n2)cc(OC)c1OC [GSK323521],9%
7,COc1cc(Nc2nccc(N3CCC(NC(=O)c4cc5ccccc5s4)C3)n2)cc(OC)c1OC (stereo not drawn) [GSK1379760],23%

# From publication PMC5540273 (PLoS ONE, 2017)
